The whole screen tested about 310,000 compounds, of which about 11,000 (3.5%) were called active. Inconclusive results (about 4%) are left out. Calls follow the shape of the dose curve; as a rule, active = well fitted inhibition curve with a large enough effect; inconclusive = small, poorly fitted or top-dose-only effect, or another doubt; inactive = no such curve, though single readings can be large or run the other way. What follows is part of a selection rich in actives, with near analogues and random picks from the rest.
Potency is read from the fitted curve at half-maximal effect.

The target in the assay is 4'-phosphopantetheinyl transferase ffp (Bacillus subtilis) (UniProt Q9F4F7). In words: qHTS Assay for Inhibitors of Bacillus subtilis Sfp phosphopantetheinyl transferase (PPTase).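 Also: the enzyme is Sfp with the accession as filed and its product quenches rhodamine fluorescence.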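 As to largest response in the series, negative = inhibition: 0% = enzyme reaction without inhibitor and -100% = no enzyme wells.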 The settings on record: Biochemical Sfp PPTase activity. The gist of the method: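 After 15 min at room temperature with compound, 15 nM Sfp received 5 uM rhodamine-CoA plus 12.5 uM BHQ-2-ybbR (50 mM Hepes pH 7.6, 10 mM MgCl2). Rate came from the fluorescence difference over 30 min, ex 525/em 598 nm.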
For orientation: qHTS replaces the single test concentration by a dilution series.
`O=c1[nH]c(SCc2ccccc2)nnc1-c1ccccc1`: the largest response in the series, negative = inhibition was 15.9% (inactive).
In the case of `C=CCn1c(=S)[nH]c2scc(-c3ccco3)c2c1=O`, the Potency is 20 µM (active).
Consider `CC1CCN(C(=S)c2cccc(O)c2)CC1`, for which the Potency is 25.1 µM (active).
For `Cc1csc(NC(=O)NC2(C(F)(F)F)Oc3ccccc3O2)n1`, the Potency is 8.91 µM (active).
Turning to `O=C(COCc1cc(-c2ccc3c(c2)OCO3)on1)N1CCN(c2cccc(Cl)c2)CC1`, the largest response in the series, negative = inhibition was -5.35% (inactive).
Still for that read-out and setting: then `COc1ccc(CN2CCC(=O)c3ccccc3S2(=O)=O)cc1`, with -5.49% (inactive).
Still for that read-out and setting: in the case of `CCCOc1ccc(C2=CSC3=NCCN23)cc1Cl` it was 16% (inactive); in that of `COc1cc(OC)c(C(=O)N2CCCC2)cc1OC`, 10.6% (inactive); in that of `Cc1ccc(C(=O)O/N=C(\N)c2ccccn2)cc1Cl`, 2.02% (inactive).
As for `COC(=O)c1c(-c2ccc(C)cc2)csc1N`, the Potency is 44.7 µM (active).
For `O=c1ccc2cc(S(=O)(=O)NCCCc3ccccc3)ccc2[nH]1`, the largest response in the series, negative = inhibition is 6.03% (inactive).
Still for that read-out and setting: then `O=C(Oc1ccc(F)cc1)N1CCOCC1`, with 11.2% (inactive).
As for `Nc1ccc(Nc2ccccc2)cc1`, the Potency is 56.2 µM (active).
`CC(=O)Nc1ccc(N2CCOCC2)c(C(=O)Nc2cccc(C)c2)c1`: the largest response in the series, negative = inhibition was 6.24% (inactive).
Take `Cc1ccc(C)c(C(C)NC(=O)C2CCCO2)c1` (stereo unspecified): the largest response in the series, negative = inhibition was 24.3% (inactive).
Still for that read-out and setting: then `CCC(c1nnnn1Cc1ccco1)N(CCc1ccccc1)Cc1cc2ccc(OC)cc2[nH]c1=O` (stereo unspecified), with -15.9% (inactive).
Same read-out and setting: in the case of `COc1cccc(CNC(=O)CCCC(=O)Nc2cccc([N+](=O)[O-])c2)c1` it was 4.84% (inactive).
Regarding `Cc1ncn(C23CC4CC(CC(O)(C4)C2)C3)n1`, the largest response in the series, negative = inhibition is 17.6% (inactive).
With `O=C(NC(Cc1ccccc1)C(=O)O)/C(=C\c1ccccc1)NC(=O)c1ccco1` (stereo unspecified), the largest response in the series, negative = inhibition was 16.2% (inactive).
Same read-out and setting: then `O=C(c1cc(COc2ccc(F)cc2F)on1)N1CCOCC1`, with 2.39% (inactive).
In the case of `CCCCCC1CC(COc2ccccc2)OC1=O` (stereo unspecified), the largest response in the series, negative = inhibition is 11.1% (inactive).
The same measure, in the same setting: in the case of `Cc1ccc(C(=O)N/C(=C\c2ccc(F)cc2)C(=O)NCCN2CCOCC2)cc1` it was 8.47% (inactive); in that of `O=C(N/N=C/c1ccco1)c1ccc(C(=O)N/N=C/c2ccco2)o1`, 22% (inactive).
On the same count and under the same terms, then `COc1ccccc1NC(=O)CCN1CCN(c2ccc(Cl)cc2)CC1`, with 3.28% (inactive).
`O=C(/C=C/c1ccco1)Nc1cccc(-c2nc3ccccc3[nH]2)c1`: the Potency is 25.1 µM (active).
In the case of `COc1ccc(N2C(=O)C3C(C2=O)C(C(=O)c2ccccc2)N2CCCC32)cc1` (stereo unspecified), the Potency was 50.1 µM (active).
In the case of `CC(C)c1ccc(N2CCN(C(=O)c3ccccc3NC(=O)/C=C(\C(=O)O)c3ccccc3)CC2)cc1`, the Potency was 56.2 µM (active).
As to `COc1ncnc2c1N=C1CC(C)(C)CC(N)=C1S2`, the Potency was 44.7 µM (active).
With `CSc1n[nH]c(=S)n1N`, the Potency is 44.7 µM (active).
Take `O=C(O)C1CC=CC2CCN(C3CCCCC3)C(=O)C21` (stereo unspecified): the largest response in the series, negative = inhibition is 40% (inactive).
On the same count and under the same terms, then `N#Cc1c(-c2ccc(Cl)cc2)c2c([nH]c1=S)CCCC2`, with -5.85% (inactive); and `COCCn1c(N)c(NCc2ccccc2)c(=O)[nH]c1=O`, with -5.84% (inactive).
For the molecule `COc1ccc(/C=C/C(=O)N2CCCC2)cc1OC`, the largest response in the series, negative = inhibition is -0.604% (inactive).
Still for that read-out and setting: then `O=C(CSc1ncn[nH]1)Nc1ccnc2ccccc12`, with 12.4% (inactive); and `CN(C)CCN(Cc1ccccc1)S(=O)(=O)c1csc(C(N)=O)c1`, with 4.81% (inactive); and `COc1ccc(N2CCN(S(=O)(=O)c3cc(Br)cnc3N)CC2)cc1`, with 7.84% (inactive).
On to `COc1ccc(N(C(=O)c2cccnc2)S(=O)(=O)c2ccc(OC)c(OC)c2)cc1`, for which the largest response in the series, negative = inhibition was 3.04% (inactive).
Still for that read-out and setting: in the case of `Cc1cccc(OP(=O)(Nc2c(C)n(C)n(-c3ccccc3)c2=O)Oc2cccc(C)c2)c1` it was 2% (inactive).
The same measure, in the same setting: then `COc1cccc([C@@H]2Oc3ccc(Br)cc3C(=O)[C@H]2OC(=O)NCCc2ccc(OC)c(OC)c2)c1`, with -29.3% (inactive).
As for `CCC(CC)c1nnc(NC(=O)C2CCN(C(=O)c3ccco3)CC2)s1`, the Potency was 39.8 µM (active).
For the molecule `S=c1ccc2ccccc2[nH]1`, the largest response in the series, negative = inhibition is -21.1% (inactive).
`C/C(=N/NC(=O)c1ccncc1)c1ccc2c(c1)OCO2`: the largest response in the series, negative = inhibition was 4.66% (inactive).
For the molecule `O=C(Nc1nc2ccc([N+](=O)[O-])cc2s1)c1ccc(S(=O)(=O)N2CCCc3ccccc32)cc1`, the largest response in the series, negative = inhibition was -0.333% (inactive).
In the case of `COc1ccc(N2CCN(c3ccc([N+](=O)[O-])cc3Cl)CC2)cc1`, the largest response in the series, negative = inhibition is 2.35% (inactive).
In the case of `O=C(Nc1ccccc1N1CCOCC1)c1ccc(OCc2cscn2)cc1`, the largest response in the series, negative = inhibition is -1.59% (inactive).
As to `Nc1nnnn1/N=C/c1cccc(Br)c1`, the largest response in the series, negative = inhibition was 2.63% (inactive).
Same read-out and setting: then `Cc1ccc(S(=O)(=O)CC(=O)NC(C)c2ccccc2)cc1` (stereo unspecified), with 12.8% (inactive).
Regarding `C=CCc1ccccc1OCC(O)CN1CCN(CCO)CC1` (stereo unspecified), the largest response in the series, negative = inhibition was 5.68% (inactive).
With `COc1ccc(OCc2nnc3n2N=C(c2ccccc2)C(CC(=O)O)S3)cc1` (stereo unspecified), the Potency was 4.47 µM (active).
`Fc1cc(F)c2nc(Nc3nc4c(F)cccc4s3)sc2c1`: the largest response in the series, negative = inhibition is -0.873% (inactive).
As to `O=C1Nc2cc(C(=O)N3CCN(c4ccc(F)cc4)CC3)ccc2NC1CSCc1cccc(F)c1` (stereo unspecified), the Potency is 44.7 µM (active).
Consider `COc1cc(S(=O)(=O)N2CCN=C2c2ccccc2)ccc1Cl`, for which the largest response in the series, negative = inhibition is 14% (inactive).
As to `CC(C)C[C@@H](CC(=O)N[C@@H](CCC(=O)O)CC(=O)O)NC(=O)[C@@H]1CCCC[C@H]1NC(=O)C[C@@H](NC(=O)C[C@H](Cc1c[nH]c2ccccc12)NC(=O)[C@@H]1CCCC[C@H]1N)C(C)C`, the largest response in the series, negative = inhibition is -18.7% (inactive).
Same read-out and setting: in the case of `Cc1cc(C(=O)N/N=C/c2ccc(N3CCOCC3)cc2)c(C)o1` it was 16% (inactive); in that of `O=C(Nc1ccnn1C1CCN(C/C=C/c2ccc(F)cc2)CC1)C1CCCC1`, -2.59% (inactive); in that of `Cc1ccc(C(=O)NC(=S)NCCN2CCOCC2)cc1`, 0.183% (inactive).
Same read-out and setting: then `COc1ccc(C(=O)NC2CC(C)(C)NC(C)(C)C2)cc1OC`, with 0.887% (inactive); and `CCc1ccc(OCC(=O)OC(C)C(=O)NC2CC2)cc1` (stereo unspecified), with 6.01% (inactive).
The same measure, in the same setting: in the case of `COc1ccc(-c2cc(=O)oc3cc(OCC(=O)N[C@@H](Cc4c[nH]c5ccccc45)C(=O)O)ccc23)cc1` it was -17.5% (inactive).
Turning to `Cc1sc(NC(=O)C2C3CCC(O3)C2C(=O)O)c(C(=O)OC(C)C)c1-c1ccc(Cl)cc1` (stereo unspecified), the Potency was 56.2 µM (active).
Still for that read-out and setting: then `Fc1cccc(Cl)c1CSc1ccc(-c2ccco2)nn1`, with 39.8 µM (active).

The values are drawn from PubChem BioAssay AID1490 (National Center for Advancing Translational Sciences (NCATS), 2009).
